Rows were chosen to be rich in hits. Some 2.4% of all compounds tested hit in one or more screens of this group.
AmpC inh no det = AmpC beta-lactamase inhibition, detergent-free assay; actives 1.8% (n = 71,000); AmpC nitrocefin hydrolysis, absorbance 480 nm, no detergent; AID 585; P00811; Potency, µM (titrated, usually from 28.7 µM), without a hit: top-dose activity change, negative = inhibition; also: % of control where 0% means no effect
Target sequence (P00811 whole entry, looked up): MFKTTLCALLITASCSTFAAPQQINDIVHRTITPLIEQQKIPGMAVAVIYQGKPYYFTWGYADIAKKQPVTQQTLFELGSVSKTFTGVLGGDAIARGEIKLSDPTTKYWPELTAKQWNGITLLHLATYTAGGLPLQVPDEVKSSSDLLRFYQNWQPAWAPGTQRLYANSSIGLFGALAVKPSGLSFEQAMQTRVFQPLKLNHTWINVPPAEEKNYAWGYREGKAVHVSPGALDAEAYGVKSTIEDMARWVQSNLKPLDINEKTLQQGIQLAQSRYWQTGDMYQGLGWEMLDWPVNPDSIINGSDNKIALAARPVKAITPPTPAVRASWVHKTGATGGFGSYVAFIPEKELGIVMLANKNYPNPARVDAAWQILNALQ
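AmpC in 20 mM phosphate buffer pH 7.0 was preincubated 15 min at room temperature with compounds. Nitrocefin (800 uM stock) was then added and hydrolysis followed at 480 nm every 20 s for 4 min.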
AmpC inh det = inhibitors of E. coli AmpC beta-lactamase with detergent; P00811; purified AmpC, nitrocefin hydrolysis with detergent; Potency, µM (titrated, usually from 28.7 µM), for the others: at the top dose activity change, negative = inhibition; actives 0.09% (n = 71,000); active = well fitted curve in the direction sought with a large enough effect; inconclusive = small, poorly fitted or top-dose-only effect; also: % is scaled to controls: 0 for no effect and ±100 for the full control effect
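E. coli AmpC (5.3 nM) in 20 mM phosphate pH 7.0 with 0.01% Triton X-100, preincubated 15 min RT with compound; nitrocefin (2 uL of 800 uM stock) hydrolysis followed by 480 nm absorbance every 20 s over 4 min.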
SmPrx2 inh = blocks S. mansoni peroxiredoxin 2 enzymatic activity. S. mansoni Prx2 activity coupled to TGR/GSH (TGR is thioredoxin glutathione reductase), NADPH fluorescence loss, qHTS. Potency, µM. actives 0.07% (n = 65,000). AID 448
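qHTS, coupled TGR/Prx2 format; 15 min compound preincubation at RT; reaction started with H2O2 (2.5 mM aliquot); kinetic NADPH fluorescence decrease, ex 365/em 450 nm.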
Anthrax LT inh = blocks cellular internalization of anthrax lethal toxin. Cells, anthrax lethal toxin internalization, FRET ratio (460/530). Potency, µM (series often up to 40 µM), for inactives: top-dose activity change, negative = inhibition, most hits filed as inhibitors. actives 0.67% (n = 70,000); also: % is scaled to controls: 0 for no effect and ±100 for the full control effect; nearly all actives have a fitted effect of over 50% in size
An asterisk follows results filed as active; ? = inconclusive; . = not tested or not shown; [ ] = dose if it differs, or a comment. Unless noted, calls follow the shape of the full dose curve. Potency is read from the fitted curve at half-maximal effect.

SMILES	AmpC inh no det	AmpC inh det	SmPrx2 inh	Anthrax LT inh
O=C(NCc1ccc2c(c1)OCO2)c1cccc(C(=O)NCc2ccc3c(c2)OCO3)c1	?	0%	.	?
Cc1cc(NC(=O)Cc2cccs2)no1	13µM*	-5%	>57	-2%
COc1ccccc1CNC(=O)c1cc2sccc2n1C	16%	-1%	>57	?
CN(C)c1ncc2nc(-c3cn(C)c4ccccc34)c(=O)n(C[C@H]3CCCO3)c2n1	4%	1%	>11	?
O=[N+]([O-])c1ccc2c(c1)S(=O)c1ccccc1-2 (stereo not given)	1%[5.75 µM]	-6%[5.75 µM]	>57	3%[8 µM]
COC(=O)C/C=C1\c2ccccc2C(OC)C1C (stereo not given)	.	.	.	-12%[8 µM]
COC(=O)c1ccc(C(NC(=O)OCc2ccccc2)/C(=C/[C@@H](C)C(=O)NCc2ccc(S(C)(=O)=O)cc2)c2cccnc2)cc1 (stereo not given in full)	123%	15%	.	13%
Cc1cccc(-c2nc(CS(=O)CC(=O)N3CCCCC3)c(C)o2)c1 (stereo not given)	4µM*[single pt active]	16%	>57	-3%
O=C(N/N=C1/C[C@@H](O)[C@@H](O)[C@@H]2[C@@H]3C(=O)N(C[C@@H]4CCCO4)C(=O)[C@H]3CC[C@@H]12)OCc1ccccc1	.	.	.	4%[1.6 µM]
CN(CCc1ccccn1)c1ccc2c(c1)C(=O)c1ccccc1-2	14%[5.75 µM]	-6%[5.75 µM]	>57	-11%[8 µM]
Cc1cc(NS(=O)(=O)c2ccc(NC(=O)Cc3cccs3)cc2)no1	5%	-2%	>57	2%
Cc1nc2ccc(S(=O)(=O)NC(C(=O)N3CCC(C)CC3)C(C)C)cc2s1 (stereo not given)	4µM*[single pt active]	23%	>57	-11%
CCCCNC(=O)c1ccc2nc(-c3ccco3)c(-c3ccco3)nc2c1	4µM*[single pt active]	8%	>57	-8%
CCC1CCCN1Cn1cnc2c([nH]c3ccc(OC)cc32)c1=O (stereo not given)	2%	-2%	>57	-5%
Cn1c(C(=O)N2CCN(c3ncccn3)CC2)cc2c(=O)n(C)c3ccccc3c21	27%	16%	>57	-4%
C[C@@]12CC[C@H]3[C@@H](CCC4=CC(=O)CC[C@]43C)[C@H]1CCC2=O	17%	-3%	>57	-7%
COC(=O)c1ccccc1NC(=O)N1c2ccccc2CC1C (stereo not given)	8%	-6%	>57	16µM*
NC(=O)c1cn(-c2ccccc2)nc1-c1cccnc1	-3%	-2%	>57	11%
CC(=O)OCC1=C(C(=O)O)N2C(=O)[C@@H](NC(=O)Cc3cccs3)[C@@H]2SC1	-8%[12.8 µM]	-8%[12.8 µM]	>57	-3%[3.58 µM]
O=C(O)C1=CC(=C(c2ccc(O)c(C(=O)O)c2)c2ccc(O)c(C(=O)O)c2)C=CC1=O	7.9µM*	10µM*	>57	?
CS/C(=N\S(=O)(=O)c1cccs1)NC(=O)CSc1nc2ccccc2s1	13µM*	-4%	>57	?
O=C(O)CNCCc1ccccc1	5%[5.75 µM]	-3%[5.75 µM]	>57	-10%[8 µM]
C=CCOC(=O)C(C(C)=O)C(NC(=O)OC)c1ccc(Cl)cc1 (stereo not given)	.	.	.	2%[8 µM]
COc1ccc(-n2c(Cc3cc(=O)[nH]c(=O)[nH]3)nnc2SCC(=O)NC2CCCC2)cc1	4µM*[single pt active]	13%	>57	4%
CCn1c(NC(=O)c2cccc(Cn3cc(Cl)cn3)c2)nc2ccccc21	4µM*[single pt active]	19%	>57	1%
SMILES	AmpC inh no det	AmpC inh det	SmPrx2 inh	Anthrax LT inh
O=C1CC(c2ccc(S(=O)(=O)NCc3ccncc3)cc2)CN1 (stereo not given)	4µM*[single pt active]	14%	>57	-3%
c1ccc(C(NCCNC(c2ccccc2)c2ccccc2)c2ccccc2)cc1	.	.	.	10µM*
CC1=C2C(=O)[C@@H]3[C@@H](CC=C4C[C@@H](O)CC[C@@]43C)[C@H]2CC[C@@]12O[C@H]1C[C@H](C)CN[C@H]1[C@@H]2C	14%[5.75 µM]	-4%[5.75 µM]	>57	?
CCOC(=O)c1cc2c(=O)n(C)c3ccccc3c2s1	-2%	12%	>57	2%
COc1ccccc1NC(=O)Cn1nnc(-c2ccccc2NC(=O)c2cccs2)n1	7.9µM*	2%	>57	-1%
Cn1c(C(=O)N2CCN(c3ccccc3F)CC2)cc2c(=O)n(C)c3ccccc3c21	4µM*[single pt active]	13%	>57	-3%
NC(=O)c1c(NC(=O)CSc2nnc(-c3ccccc3)n2CC2CCCO2)sc2c1CCC2 (stereo not given)	77%	4%	>57	-16%
Oc1c(Cl)ccc(Cl)c1Cl	-6%	7%	.	0%
CCc1ncc(C(O)c2cccc(OC)c2OC)n1C (stereo not given)	-13%	-6%	>57	1%
OCCN1CCN(c2ncnc3ccc(Br)cc23)CC1	4µM*[single pt active]	13%	>57	-4%
CC(C)C(=O)N[C@@H]1CCCN1C(=O)/C=C\c1ccccc1	.	.	.	-7%[8 µM]
CCCCNc1nc(N(C)c2ccccc2)nc(-n2ccnc2)n1	28%	-3%	>57	13µM*
CCOC(=O)N1CCC(NC(=O)c2cc3c(=O)n(C)c4ccccc4c3n2C)CC1	158%	14%	>57	?
CCc1ccc(N2CC34C=CC(O3)C(C(=O)OC)C4C2=O)cc1 (stereo not given)	4µM*[single pt active]	6%	>57	-14%
C/C(=C\C(=O)c1ccc(C)cc1)Nc1cccc(O)c1	-6%	9%	.	10µM*
CC1CCN(S(=O)(=O)c2ccc(NC(=O)Cn3nnc(-c4ccccc4)n3)cc2)CC1	-13%	-6%	>57	?
CCc1cc2c(nc1CC)CCN(CC/C(C)=N/O[C@@H]1O[C@H](COC(C)=O)[C@H](OC(C)=O)[C@H](OC(C)=O)[C@H]1OC(C)=O)C2	.	.	.	-10%[1.6 µM]
CCOC(=O)N1CCC(NC(=O)C2CCCN(S(=O)(=O)c3cccnc3)C2)CC1 (stereo not given)	4µM*[single pt active]	12%	>57	-5%
CCC(C)[C@@H](C(=O)Nc1ccc(OC)c(OC)c1)N1Cc2ccccc2C1=O (stereo not given in full)	4µM*[single pt active]	13%	>57	9%
CCCCN(CCCC)CCn1cnc2c([nH]c3ccc(OC)cc32)c1=O	4µM*[single pt active]	13%	>57	-14%
N#CC(C#N)=CNCCN1CCN(C=C(C#N)C#N)CC1	8%[5.75 µM]	-3%[5.75 µM]	>57	-4%[8 µM]
O=C(Cn1ncc2c(=O)oc3ccccc3c21)NCCCN1CCCC1=O	4µM*[single pt active]	11%	>57	-9%
CCOc1ccc(C2CC(c3ccc(F)cc3)Nc3nc(N)nn32)cc1 (stereo not given)	36%	13%	>57	6%
CC[C@H](C(=O)[C@H](C)[C@H](O)[C@H](C)CCc1ccc(C)c(O)c1C(=O)O)[C@H]1O[C@](CC)([C@@H]2CC[C@@](O)(CC)[C@H](C)O2)C[C@H]1C	11%[12.8 µM]	-3%[12.8 µM]	>57	0.32µM*
O=C(NCCCN1CCOCC1)c1ccc(CS(=O)(=O)c2c(Cl)cccc2Cl)o1	3.2µM*[single pt active]	18%	>57	-12%
O=C(Cc1ccc2c(c1)OCCO2)c1c(O)cc(O)cc1O	10µM*	-4%	>57	-1%
O=C(CC1(O)C(=O)Nc2cc(Cl)cc(Cl)c21)c1ccccc1O (stereo not given)	13µM*	10µM*	>57	-5%
Cc1cc(NC(=O)c2cc(CC(C)C)on2)no1	4µM*[single pt active]	12%	>57	-17%

From PubChem BioAssay
